Source: PubChem (National Center for Advancing Translational Sciences (NCATS))
ELG1 genotox: qHTS screen for small molecules that induce genotoxicity in human embryonic kidney (HEK293T) cells expressing luciferase-tagged ELG1; AID 504466, 2011; 330,000 tested, 1.3% active; Potency, µM (top dose mostly 46 µM), inactives show top-dose activity change, positive = activation, usual class: activators; HEK293T ELG1-luciferase reporter, luminescence, 16 h; note: % of control where 0% means no effect; nearly all actives have a fitted effect of over 60% in size
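16 hr compound incubation (37 °C, 5% CO2) of HEK293T cells carrying luciferase-tagged ELG1; luciferase then measured by ONE-Glo luminescence after 30 min at RT.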
FLuc modulator: qHTS profiling assay for firefly luciferase inhibitor/activator using purifed enzyme and Km concentrations of substrates (counterscreen for miR-21 project); purified FLuc, Km substrates, luminescence inhibition; Potency, µM (doses to about 57.5 µM), for inactives: top-dose activity change, negative = inhibition, usual class: inhibitors; Luciferin 4-monooxygenase (Photinus pyralis), P08659; 360,000 tested, 6.9% active;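 note: plate controls were vehicle for no effect and reference inhibitor for full effect; nearly all actives have a fitted effect of over 55% in size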
Target sequence (P08659 whole entry, looked up): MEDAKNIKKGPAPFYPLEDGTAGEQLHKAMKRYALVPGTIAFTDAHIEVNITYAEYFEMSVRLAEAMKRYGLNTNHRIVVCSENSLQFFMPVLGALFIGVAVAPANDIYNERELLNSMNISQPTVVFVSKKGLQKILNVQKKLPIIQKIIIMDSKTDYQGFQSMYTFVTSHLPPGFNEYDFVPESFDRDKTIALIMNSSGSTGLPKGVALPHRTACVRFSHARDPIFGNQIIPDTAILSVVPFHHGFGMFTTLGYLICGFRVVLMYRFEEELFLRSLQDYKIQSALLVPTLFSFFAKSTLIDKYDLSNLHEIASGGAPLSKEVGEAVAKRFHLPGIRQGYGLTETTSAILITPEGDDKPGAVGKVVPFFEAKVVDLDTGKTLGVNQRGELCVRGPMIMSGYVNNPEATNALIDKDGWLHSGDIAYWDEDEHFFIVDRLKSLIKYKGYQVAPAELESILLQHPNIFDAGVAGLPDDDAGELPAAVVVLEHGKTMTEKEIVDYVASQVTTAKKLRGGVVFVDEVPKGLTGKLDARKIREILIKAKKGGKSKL
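Purified P. pyralis luciferase, 10 nM final, with Km-level 10 uM D-luciferin and 10 uM ATP in 50 mM Tris acetate pH 7.5, 10 mM Mg acetate, 0.01% Tween-20, 0.05% BSA; 6-point qHTS titration about 60 µM downward; luminescence read.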
SMN2 splice enh: qHTS Assay for Enhancers of SMN2 Splice Variant Expression | HEK293 SMN2-luciferase splicing reporter, luminescence, 30-36 h | Potency, µM (top dose mostly 46.1 µM), for inactives: at the highest dose activity change, positive = activation, actives largely listed as activators | 210,000 tested, 2.8% active; note: % of control where 0% means no effect; nearly all actives have a fitted effect of over 55% in size
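HEK293 cells carry an SMN2 minigene-luciferase reporter in which exon 7 inclusion puts luciferase in frame. Cells were seeded at 2000 cells/well, attached for 10-12 hours, then exposed to compounds for 30-36 hours at 37C before ONE-Glo luminescence.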
ELG1 DNA repair: qHTS screen for small molecules that inhibit ELG1-dependent DNA repair in human embryonic kidney (HEK293T) cells expressing luciferase-tagged ELG1; HEK293T ELG1-luciferase reporter, luminescence, 16 h; DNA damage induced by 5-fluorouridine; Potency, µM (titrated, usually from 46.1 µM), for the others: at the highest dose activity change, negative = inhibition, hits mostly inhibitors; 330,000 tested, 2.3% active; note: % is set by controls: 0 for no effect and ±100 for the full control effect; nearly all actives have a fitted effect of over 55% in size
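5-Fluorouridine DNA damage + compound/DMSO, 2,000 cells/well, 16 h, 37 °C/5% CO2. ONE-Glo, 30 min RT, luminescence. Readout = decrease in reporter signal.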
NPC1 prom act: qHTS Assay for NPC1 Promoter Activators | Potency, µM (series often up to 9.22 µM), for inactives: at the highest dose activation, actives largely listed as activators | Huh7 NPC1 promoter luciferase reporter, 24 h | 320,000 tested, 2.4% active; note: % of control where 0% means no effect; nearly all actives have a fitted effect of over 60% in size
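Stable NPC1-promoter luciferase Huh7 line; cpd (DMSO) 24 h, 37 °C, 5% CO2; Amplite luciferase reagent 10 min RT; luminescence readout. qHTS format.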
Rab9 promoter act: qHTS Assay for Rab9 Promoter Activators. Potency, µM (top dose mostly 9.22 µM), inactives show at the highest dose activation, negative = inhibition, actives largely listed as activators. Huh7 Rab9 promoter-luciferase reporter, luminescence, 24 h. 320,000 tested, 2.8% active; note: % of control where 0% means no effect; nearly all actives have a fitted effect of over 60% in size
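Huh7 cells stably carrying Rab9 promoter–luciferase reporter, plated 1500 cells/well, compound added after 2 h and incubated 24 h at 37 °C; luciferase luminescence then read after 10 min with detection reagent.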
Active calls of the source: *; [ ] = dose if it differs, or a comment. Most compounds without a hit are left out; they make up all but 9.3% or so of the library. Calls come from the whole dose curve; as a rule, active = well fitted curve in the direction sought with a large enough effect; inconclusive = small, poorly fitted or top-dose-only effect, or another doubt; inactive = no such curve, though single readings can be large; an effect the other way counts as inactive or inconclusive. Potency is the fitted concentration of half-maximal effect.

Results for O=C(NNS(=O)(=O)c1ccccc1)c1sccc1-n1cccc1 ?
ELG1 genotox: 0.2%; FLuc modulator: 0.1%; SMN2 splice enh: -0.4%; ELG1 DNA repair: -3.0%; NPC1 prom act: -1.0%; Rab9 promoter act: -2.9%

What do the screens show for `Cc1ccccc1N1C(=O)c2ccccc2NC1c1ccncc1` (stereo unspecified)?
ELG1 genotox: 1.2%; FLuc modulator: 5.9%; SMN2 splice enh: 1.5%; ELG1 DNA repair: -7.1%; NPC1 prom act: -2.1%; Rab9 promoter act: -5.2%

How did CN(C)S(=O)(=O)Nc1ccc2c(c1)Cc1ccccc1-2 do in these assays?
ELG1 genotox: inconclusive; FLuc modulator: 26.9µM*; SMN2 splice enh: inconclusive; ELG1 DNA repair: 0.0%; NPC1 prom act: 15.8%; Rab9 promoter act: 24.4%

Results for c1ccc(CNc2ccc3c(c2)ncn3C2CCCCC2)nc1 ?
ELG1 genotox: 11.3%; FLuc modulator: 13.5µM*; SMN2 splice enh: 27.6%; ELG1 DNA repair: inconclusive; NPC1 prom act: inconclusive; Rab9 promoter act: inconclusive

How did Cc1cc(C)nc(N/N=C/c2ccccc2OCc2cccc(Br)c2)n1 do in these assays?
ELG1 genotox: 0.8%; FLuc modulator: 19µM*; SMN2 splice enh: -10.3%; ELG1 DNA repair: 20.6µM*; NPC1 prom act: -0.8%; Rab9 promoter act: -4.6%

How did Nc1cccc2nc3ccccc3cc12 do in these assays?
ELG1 genotox: inconclusive; FLuc modulator: 6.5%; SMN2 splice enh: 10.1%; ELG1 DNA repair: 23.1µM*; NPC1 prom act: -33.1%; Rab9 promoter act: -32.4%

Results for O=C1C2C(c3ccccc3)C=CC(c3ccccc3)C2C(=O)N1C1CCCCC1 (stereo unspecified) ?
ELG1 genotox: 1.0%; FLuc modulator: -0.6%; SMN2 splice enh: -4.8%; ELG1 DNA repair: 25.1%; NPC1 prom act: 7.5%; Rab9 promoter act: 2.4%

How did CCCn1c(=S)[nH]c2cc(C(=O)N3CCN(C(=O)OCC)CC3)ccc2c1=O do in these assays?
ELG1 genotox: -2.9%; FLuc modulator: 1.9%; ELG1 DNA repair: 11.5%; NPC1 prom act: -2.1%; Rab9 promoter act: -1.4%

How did O=C1Nc2cccnc2Sc2ccccc21 do in these assays?
ELG1 genotox: -2.4%; FLuc modulator: 4.9%; SMN2 splice enh: -4.6%; ELG1 DNA repair: 1.0%; NPC1 prom act: -3.0%; Rab9 promoter act: -6.9%

What do the screens show for `COc1cc(NC(=O)C(C)Oc2ccccc2)c(OC)cc1NC(=O)c1ccccc1` (stereo unspecified)?
ELG1 genotox: -27.1%; FLuc modulator: 0.1%; ELG1 DNA repair: 14.6µM*; NPC1 prom act: -7.0%; Rab9 promoter act: -0.2%

Results for Fc1ccc(-c2nnn(Cc3nc4ccccc4s3)n2)cc1 ?
ELG1 genotox: inconclusive; FLuc modulator: inconclusive; SMN2 splice enh: 3.0%; ELG1 DNA repair: inconclusive; NPC1 prom act: 0.3%; Rab9 promoter act: 5.6%

How did CC(=O)Nc1cccc(NC(=O)CSc2nccn2Cc2ccco2)c1 do in these assays?
ELG1 genotox: 0.0%; FLuc modulator: -2.0%; ELG1 DNA repair: -3.1%; NPC1 prom act: 2.8%; Rab9 promoter act: 0.6%

What do the screens show for `Cc1[nH]n(-c2cccc(Cl)c2)c(=O)c1-c1ccccc1`?
ELG1 genotox: -6.3%; FLuc modulator: inconclusive; SMN2 splice enh: -36.1%; ELG1 DNA repair: -6.7%; NPC1 prom act: 1.5%; Rab9 promoter act: 12.3%

How did COc1ccc(CCC(=O)OCC(=O)N(CC(C)C)c2c(N)n(Cc3ccccc3)c(=O)[nH]c2=O)cc1 do in these assays?
ELG1 genotox: 0.9%; FLuc modulator: 5.4%; ELG1 DNA repair: 9.9%; NPC1 prom act: -4.6%; Rab9 promoter act: -3.5%

Results for COc1ncccc1-c1nnn(-c2ccc(Cl)c(Cl)c2)n1 ?
ELG1 genotox: inconclusive; FLuc modulator: 4.78µM*; ELG1 DNA repair: inconclusive; NPC1 prom act: 2.82µM*; Rab9 promoter act: 3.16µM*

How did Cc1c(C(=O)NCc2cccs2)oc2ccc(S(=O)(=O)N3CCOCC3)cc12 do in these assays?
ELG1 genotox: -4.4%; FLuc modulator: 3.2%; SMN2 splice enh: inconclusive; ELG1 DNA repair: 10.3µM*; NPC1 prom act: 1.9%; Rab9 promoter act: 0.1%

What do the screens show for `O=C(Nc1ccccc1)Nc1cccc(NC(=O)Nc2ccccc2)c1F`?
ELG1 genotox: 10.2%; FLuc modulator: inconclusive; ELG1 DNA repair: inconclusive; NPC1 prom act: 26.6%; Rab9 promoter act: 24.9%

How did CCn1c2ccccc2c2cc(NC(=O)N3CCOCC3)ccc21 do in these assays?
ELG1 genotox: inconclusive; FLuc modulator: 3.0%[2.3 µM]; SMN2 splice enh: inconclusive; ELG1 DNA repair: 0.7%; NPC1 prom act: inconclusive; Rab9 promoter act: 3.55µM*

What do the screens show for `O=C1C(=O)c2ccccc2C([O-])=C1[n+]1ccccc1`?
ELG1 genotox: -22.8%; FLuc modulator: -1.0%; ELG1 DNA repair: 18.3µM*; NPC1 prom act: -40.4%; Rab9 promoter act: -45.9%

Results for Cc1cc(C)n2nc(-c3ccc(Cl)cc3)nc2n1 ?
FLuc modulator: 15.1µM*; SMN2 splice enh: 15.8µM*

What do the screens show for `Cc1nccc(-c2cccc(N/N=C(\C#N)C(=O)c3ccccc3)c2)n1`?
ELG1 genotox: -14.5%; FLuc modulator: -15.8%; ELG1 DNA repair: 14.6µM*; NPC1 prom act: -5.2%; Rab9 promoter act: -7.4%

What do the screens show for `N[C@@H](Cc1ccc(O)cc1)C(=O)Nc1ccc2ccccc2c1`?
ELG1 genotox: 6.5%; FLuc modulator: inconclusive; ELG1 DNA repair: inconclusive; NPC1 prom act: 27.0%; Rab9 promoter act: 16.5%

What do the screens show for `Cc1ccc(-c2cc(-c3ccccc3)no2)cc1`?
ELG1 genotox: inconclusive; FLuc modulator: 0.301µM*; ELG1 DNA repair: inconclusive; NPC1 prom act: 0.631µM*; Rab9 promoter act: 0.316µM*

What do the screens show for `O=C(NC(=S)Nc1ccc(O)cc1)C1CCCC1`?
ELG1 genotox: 4.7%; FLuc modulator: inconclusive; ELG1 DNA repair: inconclusive; NPC1 prom act: 3.0%; Rab9 promoter act: 7.0%

How did CC(=O)Nc1nonc1-c1nc2ccccc2n1C do in these assays?
ELG1 genotox: 12.0%; FLuc modulator: 3.6%; ELG1 DNA repair: inconclusive; NPC1 prom act: -1.6%; Rab9 promoter act: -0.8%

What do the screens show for `Oc1ccc(F)cc1-c1cc(-c2ccc3c(c2)OCCO3)n[nH]1`?
ELG1 genotox: inconclusive; FLuc modulator: 2.39µM*; SMN2 splice enh: 12.6µM*; ELG1 DNA repair: inconclusive; NPC1 prom act: 3.16µM*; Rab9 promoter act: 1.78µM*
